This is a sample that favours compounds with a hit; in the whole collection about 0.84% have one here.
S1P3 antag = antagonists of human S1P3 receptor | Q99500 | CHO S1P3 NFAT-BLA reporter, FRET fluorescence, antagonist mode | inhibition, % at 4.98 µM | 170,000 compounds, 0.27% hits | AID 485;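 active = inhibition above the plate cutoff, the mean inhibition of test wells on that plate plus 3 SD, cut at about 28% in these data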;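 note: cells challenged with S1P at its EC80 of 0.8 µM; blue over green emission ratio from cleaved BLA substrate after 4 h stimulation; 0% = S1P-stimulated wells and 100% = unstimulated DMSO-only wells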
G6PDH counter = L. mesenteroides G6PDH inhibition counter-screen; AID 1020; 200,000 compounds, 0.12% hits; Purified L. mesenteroides G6PDH, diaphorase/resazurin coupled fluorescence, 45 min; inhibition, % at 5 µM; in the data active = inhibition above about 50%
Redox H2O2 prof = compounds producing H2O2 with reducing agent – biochemical, NIH compound library profiling, artefact control for MLSCN library redox annotation, primary screen; DTT-dependent redox cycling H2O2, phenol red/HRP absorbance; 100% = 100 µM peroxide control, 0% = buffer; activation, % at 10 µM; 200,000 compounds, 0.03% hits;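 active = activation of at least 50% relative to the plate's high and low controls in the primary single-dose screen; inactive = activation below 50%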;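 note: compound incubated with DTT at 0.8 mM final as the reducing agent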
Tb hexokinase = T. brucei hexokinase 1 inhibition; recombinant TbHK1, G6PDH-coupled NADH A340; inhibition, % at 10 µM; 220,000 compounds, 0.11% hits; AID 1430;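 active = inhibition of 50% or more in the single-dose primary screen; inactive = inhibition below 50%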
p97 inhibitor = inhibitors of human p97 ATPase. P55072. recombinant p97 ATPase, Kinase-Glo ATP luminescence, 3 h. inhibition, % at 8 µM. 220,000 compounds, 0.42% hits. AID 1481; in the data active = inhibition above about 15%;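 note: 0% = DMSO vehicle and 100% = wells lacking enzyme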
Target sequence (P55072 whole entry, looked up): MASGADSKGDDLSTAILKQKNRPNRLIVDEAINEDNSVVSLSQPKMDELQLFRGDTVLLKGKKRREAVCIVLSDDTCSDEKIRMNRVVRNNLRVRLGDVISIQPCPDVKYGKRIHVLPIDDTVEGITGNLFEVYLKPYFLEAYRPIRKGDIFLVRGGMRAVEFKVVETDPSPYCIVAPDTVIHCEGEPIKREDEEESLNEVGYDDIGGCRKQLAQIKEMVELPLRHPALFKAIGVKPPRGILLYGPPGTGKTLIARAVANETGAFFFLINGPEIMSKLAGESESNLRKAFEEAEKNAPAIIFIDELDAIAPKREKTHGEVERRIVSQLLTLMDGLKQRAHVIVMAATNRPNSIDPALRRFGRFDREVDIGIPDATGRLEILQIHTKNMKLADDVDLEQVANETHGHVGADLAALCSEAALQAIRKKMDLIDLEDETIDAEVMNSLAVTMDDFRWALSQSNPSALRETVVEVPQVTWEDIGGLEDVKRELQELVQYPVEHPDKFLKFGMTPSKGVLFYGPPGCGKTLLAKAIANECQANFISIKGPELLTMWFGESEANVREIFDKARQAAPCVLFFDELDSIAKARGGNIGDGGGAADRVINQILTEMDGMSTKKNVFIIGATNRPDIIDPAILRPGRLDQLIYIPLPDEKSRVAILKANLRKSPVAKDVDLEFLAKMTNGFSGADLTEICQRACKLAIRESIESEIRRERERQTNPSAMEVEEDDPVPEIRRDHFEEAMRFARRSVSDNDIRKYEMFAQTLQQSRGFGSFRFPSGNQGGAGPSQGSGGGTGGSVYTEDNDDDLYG
The depositor's hits bear a star; . = not tested or not shown.

SMILES | S1P3 antag | G6PDH counter | Redox H2O2 prof | Tb hexokinase | p97 inhibitor
O=C(CSc1nnc(Cn2c(=O)sc3ccccc32)n1-c1ccccc1)Nc1nccs1 | -10.9 | -2.9 | -0.7 | 1.0 | 15.5*
CCCCCCCCCCCCCCCC[n+]1cccc2ccccc21 | 21.0 | 11.9 | 0.3 | 55.1* | -0.8
S=C(Nc1ccc2nsnc2c1)N1CCCCCC1 | -9.5 | 59.6* | -0.1 | -14.2 | 3.9
CCOc1ccccc1OCCC(=O)Nc1ccc(F)c(Cl)c1 | -7.1 | 8.4 | -0.3 | 1.0 | -1.4
CC1(C)Cc2ccccc2C(Nn2cnnc2)=N1 | 4.4 | 5.7 | 0.0 | 9.1 | 8.1
CCc1nnc(NC(=O)C2CCCCC2)s1 | 4.8 | -8.0 | 1.5 | 2.5 | -2.8
CCOc1cc(S(=O)(=O)NCc2ccccc2)ccc1F | -18.6 | 3.1 | 3.4 | 10.3 | 3.1
CCCCSC1=C(C#N)C(c2ccccc2C)CC(=O)N1 (configuration not stated) | 102.3* | -0.2 | 0.1 | -5.6 | -4.6
O=C(O)c1ccc(N/N=C/C(Br)=C/c2ccccc2)cc1 | -3.9 | . | . | -51.9 | 14.7*
Nc1ccc2c(c1)Cc1cc([N+](=O)[O-])ccc1-2 | 52.5* | 0.2 | 7.0 | -12.9 | -0.4
COc1cc(C2Nc3ccc4ncccc4c3C3=C2C(=O)CC(C)(C)C3)cc(OC)c1O (configuration not stated) | . | 45.3 | -0.2 | -28.7 | 2.8
CCCCCCCCC[n+]1cccc2c3ccccc3ccc21 | . | 3.0 | -4.9 | -6.3 | 3.4
COC(=O)c1cc(Oc2ccc(C(=O)OC)cc2N)cc(C(=O)OC)c1 | -3.3 | -7.7 | 0.0 | -11.3 | -1.7
CCCn1c(Nc2nc3ccccc3n2C)nc2ccccc21 | 57.8* | -3.3 | 11.2 | -5.2 | -4.6
Clc1cccc(N/N=C/c2ccncc2)c1 | 22.7 | -12.9 | -0.3 | -38.5 | 2.9
COc1ccc2c(c1)CCc1c(C(=O)NCc3cccnc3)noc1-2 | 69.6* | -20.9 | 2.8 | -0.6 | -0.2
O=C(O)c1ccccc1NS(=O)(=O)c1cccc(C(F)(F)F)c1 | . | -4.2 | 0.5 | -10.6 | 3.9
O=C(NC1CCCCC1)Oc1cccc2ccccc12 | -9.5 | 52.1* | -0.2 | -4.7 | 2.9
CC(=O)Nc1cccc(NC(=O)CSc2nnnn2C)c1 | 70.2* | -0.9 | 0.3 | 5.8 | 6.4
NS(=O)(=O)c1ccc(N2N=C(c3ccc(Br)cc3)CC2c2ccc(F)cc2)cc1 (configuration not stated) | . | -30.4 | 2.7 | -0.3 | 2.3
Oc1cccc(/C=N/NC(=S)NCCN2CCOCC2)c1O | 0.5 | 60.4* | -0.7 | -15.7 | 7.7
O=C(O)CSCCc1ccccn1 | 56.4* | 4.4 | 1.6 | 2.5 | 4.7
O=C1CC(N2CCOCC2)=NN1c1ccc([N+](=O)[O-])cc1 | -6.4 | . | . | -19.3 | 8.3
CCn1c(SCC(=O)c2ccc(O)c(O)c2)nnc1-c1ccccc1OC | 73.8* | 7.5 | 0.8 | 47.2 | -1.6
CSC1=NCCN1C(=O)Cc1ccc(Cl)cc1 | 66.5* | 2.2 | -0.7 | -0.8 | 5.3
SMILES | S1P3 antag | G6PDH counter | Redox H2O2 prof | Tb hexokinase | p97 inhibitor
Cc1cc(C)c(NC(=O)CN2CCN(C)CC2)c(C)c1 | 79.1* | 6.4 | -2.4 | -0.8 | .
Cc1nc2ccccn2c1C(=O)NN | -5.2 | 2.5 | 0.3 | -3.0 | 1.8
CCNC(=S)SCCOc1ccc(C)cc1 | -2.7 | -17.7 | 0.6 | 7.4 | 4.2
CCn1c(CNc2ccccc2Cl)nnc1SCC(=O)NCc1ccccc1 | 69.5* | 2.8 | 0.0 | -2.1 | 1.7
C=CCc1cccc2cc(C(=O)O)c(=O)oc12 | . | 3.2 | 0.0 | -13.3 | 4.2
CN(c1nnc(N)s1)C1CCCCC1 | 94.8* | 6.7 | 0.8 | 1.5 | 5.4
S=C(NC1CCCCC1)N1CCN(Cc2ccccc2)CC1 | 16.1 | -0.3 | 0.0 | -5.1 | -2.6
CC1CCCCN1C(=O)Cn1cc(C(=O)c2ccco2)c2ccccc21 (configuration not stated) | 95.9* | 7.9 | 1.2 | -33.3 | -0.8
Cc1cc(C(=O)NCC(=O)OCC(=O)N(C2CCCCC2)C2CCCCC2)ccc1[N+](=O)[O-] | 3.1 | 10.5 | -0.2 | 3.2 | -1.9
CN(Cc1ccccc1)C(=O)c1[nH]cnc1C(=O)N[C@@H](Cc1ccccc1)C(=O)OCc1ccccc1 | -19.2 | 11.8 | 0.5 | -4.5 | -4.2
O=C(c1ccc(NS(=O)(=O)c2ccccc2)cc1)N1CCCC1 | 4.2 | 17.7 | 2.5 | 0.3 | 2.6
N#Cc1nc(-c2ccc(F)cc2)oc1NCc1ccccc1 | -13.6 | 2.7 | 0.4 | -7.9 | 11.6
CC(C)(C)C1=CC(=O)C(N2CCOCC2)=CC1=O | -5.6 | 54.8* | 0.1 | -6.4 | 1.3
O=C(CN1CCN(C(=O)N2CCOCC2)CC1)Nc1ccc(Br)cc1 | -6.7 | -5.4 | 0.2 | 5.3 | 0.0
O=C(Nc1ccc2nsnc2c1)N1CCCCC1 | . | 11.2 | 0.2 | -19.8 | 3.5
COc1ccccc1NC(=O)/C=C/c1cc([N+](=O)[O-])ccc1OC(F)F | 4.1 | . | . | -4.9 | 5.8
COc1ccc(S(=O)(=O)N2CCN(c3ccc(C)cc3C)CC2)cc1OC | 103.1* | 1.4 | -0.4 | -7.0 | -6.9
CCOC(=O)c1c(C)nc2ccccn12 | 70.5* | 3.4 | -1.9 | 4.0 | 3.6
N#C/C(=C\c1cccc([N+](=O)[O-])c1)c1ccccn1 | 14.8 | 1.2 | -1.8 | -2.9 | 4.9
Nc1ccc(O)c(-c2nc3ccccc3s2)c1 | 2.2 | 17.7 | -2.9 | -12.3 | -4.1
O=C1c2oc3ccc(Br)cc3c(=O)c2C(c2cccnc2)N1Cc1ccco1 (configuration not stated) | 95.0* | 3.3 | . | . | .
OCc1ccnc2c(O)cccc12 | 12.5 | 58.6* | -0.3 | 14.3 | 2.5
Cc1noc(C)c1S(=O)(=O)N1CCC(C(=O)N2CCN(C3CCCC3)CC2)CC1 | . | 9.4 | -3.7 | -5.2 | 5.4
CC(C)=C1C(=O)NN(c2ccc(F)c(Cl)c2)C1=O | . | -1.8 | 2.5 | 4.7 | 20.4*
Oc1cccc(Nc2nc(O)c(/C=C3\C=Nc4ccccc43)s2)c1 | 0.2 | . | . | -6.2 | 32.1*
SMILES | S1P3 antag | G6PDH counter | Redox H2O2 prof | Tb hexokinase | p97 inhibitor
COc1ccc(OC)c(-c2c3cc(O)c(=O)cc-3oc3cc(O)c(O)cc23)c1 | -18.8 | 31.8 | 2.1 | 23.1 | 21.7*
COc1ccc(C(=O)c2c(C(F)(F)F)oc3c2C(=O)c2ccccc2C3=O)cc1OC | . | 59.4* | 0.2 | -16.9 | 1.7
NC(=S)N/N=C/c1cccc(O)c1O | 7.6 | 65.6* | -0.6 | -13.6 | 5.2
Cc1cc(SC(C)C(=O)Nc2ncc(Cl)cc2Cl)nc2ccccc12 (configuration not stated) | -2.0 | 2.5 | -0.3 | -0.4 | -4.6
COc1ccc(/C=N/NC(=O)c2ccc(C)cc2)cc1CN1CCN(c2ccc(F)cc2)CC1 | . | 0.1 | -4.2 | -7.0 | 2.8
CSC1=NCCN1C(=O)c1ccc(S(=O)(=O)N(C)C)cc1 | -27.2 | 1.1 | -1.3 | 2.0 | 15.0*
